According to PubChem BioAssay (EPA / NIEHS):
Active and inactive are the calls of the source. Rule for the calls: active = hit-call score of the fitted dose curve at least 0.9, where 1 is the maximum; inactive = score below 0.9.

molecular target: Hepatocyte nuclear factor 6 (Homo sapiens) (UniProt Q9UBC0); test: ATG_HNF6_CIS: Attagene CIS-FACTORIAL HepG2 Assay for human Hepatocyte Nuclear Factor 6 (HNF6) (AID 2282952); conditions: HepG2 Attagene cis-factorial HNF6 reporter transcription; actives raise or lower the signal
Sequence (Q9UBC0 whole entry, looked up): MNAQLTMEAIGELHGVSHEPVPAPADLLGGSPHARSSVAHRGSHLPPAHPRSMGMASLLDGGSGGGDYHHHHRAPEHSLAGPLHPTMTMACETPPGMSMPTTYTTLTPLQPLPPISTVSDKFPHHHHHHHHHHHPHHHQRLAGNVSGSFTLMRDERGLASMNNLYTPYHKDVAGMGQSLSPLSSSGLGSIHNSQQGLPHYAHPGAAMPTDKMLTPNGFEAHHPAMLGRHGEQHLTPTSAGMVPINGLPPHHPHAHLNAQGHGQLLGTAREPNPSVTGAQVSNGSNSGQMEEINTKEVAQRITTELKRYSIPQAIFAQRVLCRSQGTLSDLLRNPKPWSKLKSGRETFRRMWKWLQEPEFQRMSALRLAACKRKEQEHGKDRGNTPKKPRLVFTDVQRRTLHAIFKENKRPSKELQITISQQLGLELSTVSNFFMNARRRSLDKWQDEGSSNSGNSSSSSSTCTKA
Experimental: ATG_CIS is a cell-based, multiplexed-readout assay that uses HepG2, a human liver cell line, with measurements taken at 24 hours after chemical dosing in a 24-well plate.ATG_HNF6_CIS is one of 52 assay component(s) measured or calculated from the ATG_CIS assay. It is designed to make measurements of mRNA induction, a form of inducible reporter, as detected with fluorescence intensity signals by Reverse transcription polymerase chain reaction (RT-PCR) and Capillary electrophoresis technology.Data from the assay component ATG_HNF6_CIS was analyzed into 1 assay endpoint. This assay endpoint, ATG_HNF6_CIS, was analyzed with bidirectional fitting relative to DMSO as the negative control and baseline of activity. Using a type of inducible reporter, measures of mRNA for gain or loss-of-signal activity can be used to understand the reporter gene at the transcription factor-level as they relate to the gene ONECUT1. Furthermore, this assay endpoint can be referred to as a primary readout, because this assay has produced multiple assay endpoints where this one serves a reporter gene function. To generalize the intended target to other relatable targets, this assay endpoint is annotated to the dna binding intended target family, where the subfamily is homeobox protein.
Human liver HepG2 cells are transiently transfected with multiple reporter transcription units (MRTUs) in 6-well plates using FuGene 6 reagent (Roche; 3 ml FuGene/1 mg DNA). The MRTU constructs are regulated by a cis-regulating element (promoter). […] A major difference between the CIS and TRANS system is that in CIS activities of endogenous TFs are measured, whereas the TRANS assay evaluates changes in activities of exogenous, chimeric NR-Gal4 proteins. […] At the end of 24 hour incubation, total RNA was isolated using TriZol reagent (Invitrogen). The isolated RNA is then reverse-transcribed using oligo(dT) primer and Mo-MLV reverse transcriptase (Invitrogen) with DNAse I (Ambion) treatment for 30 min. The one-tenth of the produced cDNA was amplified by PCR using Taq DNA polymerase (Invitrogen) and two reporter sequence-specific primers. The PCR products were fluorescently labeled by primer extension with 6-arboxyfluorescein (6-FAM) 5'-labeled reporter sequence-specific primer (2 min at 95 C, 20 s at 68 C and 10 min at 72 C) and these products were digested with 5U of HpaI (New England Biolabs) for 2h at 37 C. The fragments were purified using Qiaquick PCR columns (Qiagen), analyzed on an ABI 3130xL genetic analyzer (Applied Biosystems) with peak positions identified by using a set of X-rhodamine (ROX)-labeled MapMarker1000 molecular weight standards (BioVentures). The raw capillary electrophoresis data was processed using Attagraph software (Attagene).

For `CCCCCCC(=O)OCC`, which outcome is on record?
The outcome was “inactive”.

How did the outcome turn out when `Nc1ccccc1N` was run?
The outcome was “inactive”.

Which outcome does the source give for `Cc1ccc(C)c(O)c1C` here?
Its outcome is “inactive”.

With `NCCO` as the molecule, how does the outcome read?
Its outcome is “inactive”.

For `COc1cc(C=O)ccc1O`, which outcome is on record?
Its outcome is “inactive”.

`CN[C@H]1CC[C@@H](c2ccc(Cl)c(Cl)c2)c2ccc(S(N)(=O)=O)cc21` was tested. Which outcome did it give?
The outcome was “inactive”.

With `Cc1oc(-c2ccccc2)nc1CCOc1cccc2c1ccn2CCC(=O)O` as the molecule, how does the outcome read?
Its outcome is “inactive”.

How did the outcome turn out when `O=C(O)Cc1ccccc1Nc1c(Cl)cccc1Cl` was run?
Its outcome is “inactive”.

With `CC(C)c1ccc(C(=O)N=C(N)N)cc1S(C)(=O)=O` as the molecule, how does the outcome read?
The outcome was “inactive”.

With `CCCCCCCCCCCCCCCCCC(=O)O` as the molecule, how does the outcome read?
Its outcome is “inactive”.

For `Nc1nc(N)c2nc(CNc3ccc(C(=O)N[C@@H](CCC(=O)O)C(=O)O)cc3)cnc2n1`, which outcome is on record?
The outcome was “inactive”.

How did the outcome turn out when `Cc1cccc([N+](=O)[O-])c1C` was run?
The outcome was “inactive”.

For `Oc1ccc2ccccc2c1N=Nc1ccccc1`, which outcome is on record?
Its outcome is “inactive”.

`CC1(C)CC(N=C=O)CC(C)(CN=C=O)C1` (stereo not given) was tested. Which outcome did it give?
The outcome was “inactive”.

With `CCCCOC(=O)CCCCCCCCC(=O)OCCCC` as the molecule, how does the outcome read?
The outcome was “inactive”.

How did the outcome turn out when `COCCOC[C@H](CC1(C(=O)NC2CCC(C(=O)O)CC2)CCCC1)C(=O)Oc1ccc2c(c1)CCC2` (stereo not given in full) was run?
The outcome was “inactive”.

With `CCCCCCCC=O` as the molecule, how does the outcome read?
Its outcome is “inactive”.

`Cc1ccc(C)c(C)c1` was tested. Which outcome did it give?
Its outcome is “inactive”.

`NCC1(Cc2noc(=O)[nH]2)CCCCC1` was tested. Which outcome did it give?
The outcome was “inactive”.

With `CN1CCCC1=O` as the molecule, how does the outcome read?
Its outcome is “inactive”.

With `CC1(C)NC(=O)NC1=O` as the molecule, how does the outcome read?
The outcome was “inactive”.

With `CCNc1cccc(C)c1` as the molecule, how does the outcome read?
The outcome was “inactive”.

Which outcome does the source give for `CCCCCC(=O)O` here?
Its outcome is “inactive”.

For `Cc1ccc2ncccc2c1`, which outcome is on record?
The outcome was “inactive”.

With `CCOC(=O)C(C)(C)Oc1ccc(Cl)cc1` as the molecule, how does the outcome read?
Its outcome is “inactive”.

`CC(CO)OC(C)CO` (stereo not given) (tested in a mixture with another compound) was tested. Which outcome did it give?
The outcome was “inactive”.

For `CCOC(=O)CCC(=O)OCC`, which outcome is on record?
Its outcome is “inactive”.

Which outcome does the source give for `Cc1cc(NC(=O)C(=O)O)cc(C)c1Oc1ccc(O)c2c1CCC2` here?
Its outcome is “inactive”.

`O=c1[nH]cc(F)c(=O)[nH]1` was tested. Which outcome did it give?
Its outcome is “inactive”.

For `COc1ccc(S(=O)(=O)N2C(=O)[C@@](c3ccccc3OC)(N3C[C@H](O)C[C@H]3C(=O)N(C)C)c3cc(Cl)ccc32)c(OC)c1`, which outcome is on record?
Its outcome is “inactive”.

`CC(C)(C)c1cc(O)c(C(C)(C)C)cc1O` was tested. Which outcome did it give?
Its outcome is “inactive”.

`COCCOCCOC` was tested. Which outcome did it give?
The outcome was “inactive”.

For `O=C(OCCCCCOC(=O)c1ccccc1)c1ccccc1`, which outcome is on record?
Its outcome is “inactive”.

For `Cc1cccc(C)c1O`, which outcome is on record?
The outcome was “inactive”.

`O=[N+]([O-])C(CO)(CO)CO` was tested. Which outcome did it give?
The outcome was “inactive”.

`CN1CCN(Cc2cc(-c3ccc4[nH]c(=O)oc4c3)co2)[C@@H](c2ccc(F)cc2)C1` was tested. Which outcome did it give?
Its outcome is “inactive”.

For `C[Si]1(C)O[Si](C)(C)O[Si](C)(C)O[Si](C)(C)O1`, which outcome is on record?
The outcome was “inactive”.

Which outcome does the source give for `Clc1cc(Cl)c(Cl)cc1Cl` here?
The outcome was “inactive”.

With `NS(=O)(=O)c1cc2c(cc1Cl)NCNS2(=O)=O` as the molecule, how does the outcome read?
Its outcome is “inactive”.

With `COc1ccc2c(c1)c(CC(=O)O)c(C)n2C(=O)c1ccc(Cl)cc1` as the molecule, how does the outcome read?
Its outcome is “inactive”.
